Values joined by “and” are separate entries in the source; they are usually repeats but may differ in a detail not shown here. Identical values can stand only once. The panel holds about 83,000 compounds, 20% with a hit somewhere; the sample as a whole holds those more often.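 Step 1: grow cells in 96-well plates. Step 2: add test compound at a single concentration. Step 3: incubate 48 h. Step 4: record percent growth.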 Active and inactive are the calls of the source. Rule for the calls: active = growth percent below 10; inactive = the rest.
Columns and labels:
Experiment in all cases: NCI-60 one-dose screen, 48 h (100 = growth as untreated, 0 = no growth, -100 = all killed)
Conditions in all cases: 10 µM unless noted
SK-MEL-2 melanoma = tested on: SK-MEL-2 melanoma
EKVX NSCLC = tested on: EKVX NSCLC
SN12C renal = tested on: SN12C renal
UO-31 renal = tested on: UO-31 renal
TK-10 renal = tested on: TK-10 renal
ACHN renal = tested on: ACHN renal
CAKI-1 renal = tested on: CAKI-1 renal
A498 renal = tested on: A498 renal
CCRF-CEM leukemia = tested on: CCRF-CEM leukemia
MOLT-4 leukemia = tested on: MOLT-4 leukemia

Measured: growth

COc1ccc(C/C(C)=C(/c2ccc(OCCN3CCCCCC3)cc2)c2ccc(OC(=O)c3ccccc3)cc2)cc1
inactive: SK-MEL-2 melanoma 97.4% | EKVX NSCLC 93% | SN12C renal 97.4% | UO-31 renal 88.4% | TK-10 renal 97.2% | ACHN renal 99.6% | CAKI-1 renal 104% | A498 renal 120% | CCRF-CEM leukemia 93% | MOLT-4 leukemia 77%

FC(F)(F)Sc1ccc(/C=C/c2cc(/C=C/c3ccc(SC(F)(F)F)cc3)n(-c3ccccc3)n2)cc1
inactive: SK-MEL-2 melanoma 101% | EKVX NSCLC 93.9% | SN12C renal 100% | UO-31 renal 76.7% | TK-10 renal 100% | ACHN renal 93.9% | CAKI-1 renal 78.5% | A498 renal 86.8% | CCRF-CEM leukemia 94.7% | MOLT-4 leukemia 95.6%

O=C1c2cc3c(cc2-c2c1c1ccc(Cl)cc1c(=O)n2CCCn1ccnc1)OCO3
inactive: SK-MEL-2 melanoma 31.1% | EKVX NSCLC 42.4% | SN12C renal 12.6% | TK-10 renal 46.3%
active: UO-31 renal -7.59% | ACHN renal -19% | CAKI-1 renal 9.62% | A498 renal -12.9% | CCRF-CEM leukemia 3.44% | MOLT-4 leukemia -28.2%

C=C(C)[C@@H]1CC[C@]2(C(=O)N3CCN(C)CC3)CC[C@]3(C)[C@H](CC[C@@H]4[C@@]5(C)CC(CCCNC(C)=O)(CCCNC(C)=O)[C@H](OC(C)=O)C(C)(C)[C@@H]5CC[C@]43C)[C@@H]12
inactive: SK-MEL-2 melanoma 112% | EKVX NSCLC 96.4% | SN12C renal 96.5% | UO-31 renal 80.5% | TK-10 renal 109% | ACHN renal 101% | CAKI-1 renal 79.3% | A498 renal 109% | CCRF-CEM leukemia 91.8% | MOLT-4 leukemia 85.7%

COCCOc1cc2ncnc(N3CCN(S(=O)(=O)c4ccccc4Cl)CC3)c2cc1OCCOC
inactive: SK-MEL-2 melanoma 88.1% | EKVX NSCLC 90.9% | SN12C renal 105% | UO-31 renal 70% | TK-10 renal 98.9% | ACHN renal 97.5% | CAKI-1 renal 86.6% | A498 renal 54.9% | CCRF-CEM leukemia 79% | MOLT-4 leukemia 65.2%

O=C(O)c1ccccc1Cc1ccc(F)c2ccccc12
inactive: SK-MEL-2 melanoma 101% and 119% | EKVX NSCLC 107% | SN12C renal 107% and 97.9% | UO-31 renal 77.7% and 89.1% | TK-10 renal 107% and 109% | ACHN renal 99.3% and 102% | CAKI-1 renal 94.9% and 100% | A498 renal 99.3% and 97.4% | CCRF-CEM leukemia 98.8% and 96.3% | MOLT-4 leukemia 93.7% and 107%

Cc1n(Cc2ccc3ccccc3c2)c(Cl)c(Cl)[n+]1Cc1ccc2ccccc2c1
inactive: SK-MEL-2 melanoma 25.5% | EKVX NSCLC 51.1% | SN12C renal 30.7% | UO-31 renal 72.1% | TK-10 renal 52.5% | ACHN renal 80.8% | CAKI-1 renal 29.2% | A498 renal 40.3% | CCRF-CEM leukemia 14% | MOLT-4 leukemia 25.4%

N=C(N)c1ccc(-c2ccc(-c3ccc(F)cc3)s2)nc1
inactive: SK-MEL-2 melanoma 101% | EKVX NSCLC 79.3% | SN12C renal 75.3% | UO-31 renal 74.1% | TK-10 renal 108% | ACHN renal 76% | CAKI-1 renal 65.4% | A498 renal 79% | CCRF-CEM leukemia 47.8% | MOLT-4 leukemia 26.3%

CCCc1cc(C(N)=S)ccn1
inactive: SK-MEL-2 melanoma 103% | EKVX NSCLC 99.1% | SN12C renal 105% | UO-31 renal 76.4% | TK-10 renal 100% | ACHN renal 102% | CAKI-1 renal 96.1% | A498 renal 125% | CCRF-CEM leukemia 113% | MOLT-4 leukemia 105%

N=c1c2c(-c3ccccc3)c(-c3ccccc3)oc2ncn1NC(=O)c1cccnc1
inactive: SK-MEL-2 melanoma 111% | EKVX NSCLC 96.1% | SN12C renal 102% | UO-31 renal 75.9% | TK-10 renal 112% | ACHN renal 109% | CAKI-1 renal 93.8% | A498 renal 73.6% | CCRF-CEM leukemia 84% | MOLT-4 leukemia 89.9%

COc1ccc(C(=O)N/N=C/c2ccc(O)cc2O)cc1Nc1ccnc(C(F)(F)F)c1
active: CCRF-CEM leukemia 5.69%
inactive: SK-MEL-2 melanoma 61.5% | EKVX NSCLC 26.9% | SN12C renal 33.1% | UO-31 renal 30.4% | TK-10 renal 53.4% | ACHN renal 35.8% | CAKI-1 renal 39.3% | A498 renal 55.2% | MOLT-4 leukemia 23.4%

CONC1=Nc2cc(NC(N)=NCc3ccccc3)c(N(C)C3CCCCC3)cc2OC1
inactive: SK-MEL-2 melanoma 91.5% | EKVX NSCLC 62% | SN12C renal 64.8% | UO-31 renal 75.5% | TK-10 renal 82.3% | ACHN renal 79.1% | CAKI-1 renal 93.7% | A498 renal 82.4% | CCRF-CEM leukemia 68.2% | MOLT-4 leukemia 54.2%

CS(=O)(=O)Nc1cc(-c2ccc3ncnc(Nc4ccc(F)c(Cl)c4)c3c2)cnc1Cl
inactive: SN12C renal 10.2% | ACHN renal 14.6%
active: SK-MEL-2 melanoma -7.25% | EKVX NSCLC -3.92% | UO-31 renal -3.81% | TK-10 renal -14.5% | CAKI-1 renal 3.33% | A498 renal -59.3% | CCRF-CEM leukemia 9.76% | MOLT-4 leukemia -19.9%

Cc1nc2cccc(NCCCCC(=O)NO)c2c(=O)n1-c1ccccc1
inactive: SK-MEL-2 melanoma 55.9% | EKVX NSCLC 63.8% | SN12C renal 69.8% | UO-31 renal 56.6% | TK-10 renal 37.1% | ACHN renal 54.3% | CAKI-1 renal 55.6% | A498 renal 48.5% | CCRF-CEM leukemia 25.3% | MOLT-4 leukemia 25.1%

CC1=CC(C)(C)NC(=S)N1c1ccc(Cl)cc1
inactive: SK-MEL-2 melanoma 101% and 94.3% | EKVX NSCLC 91.5% and 106% | SN12C renal 95.6% and 99% | UO-31 renal 82.2% | TK-10 renal 99.7% and 98.7% | ACHN renal 94.7% and 99.9% | CAKI-1 renal 91.6% and 97.8% | A498 renal 104% | CCRF-CEM leukemia 105% and 89.1% | MOLT-4 leukemia 95% and 96.8%

CCCCCCCCn1ccc2cc(NC(=O)CN3CCN(c4nc(C)cc(N5CCCCC5)n4)CC3)ccc21
inactive: SK-MEL-2 melanoma 114% | EKVX NSCLC 79.4% | SN12C renal 91.9% | UO-31 renal 58.4% | TK-10 renal 98.5% | ACHN renal 91.7% | CAKI-1 renal 86.8% | A498 renal 104%
active: CCRF-CEM leukemia -43.6% | MOLT-4 leukemia 0.667%

Cc1cc(N2CCN(CC(=O)Nc3ccc4c(ccn4Cc4ccccc4)c3)CC2)nc(N2CCCCCC2)n1
active: UO-31 renal -1.98% | A498 renal 5.69%
inactive: SK-MEL-2 melanoma 64% | EKVX NSCLC 57.5% | SN12C renal 54.8% | TK-10 renal 73.1% | ACHN renal 57.5% | CAKI-1 renal 31.9% | CCRF-CEM leukemia 46.2% | MOLT-4 leukemia 44.3%

O=[N+]([O-])c1cc(C(F)(F)F)ccc1Sc1ccc(C(F)(F)F)cc1[N+](=O)[O-]
inactive: SK-MEL-2 melanoma 73.3% | EKVX NSCLC 87% | SN12C renal 72.8% | UO-31 renal 77.3% | TK-10 renal 98.7% | ACHN renal 86.6% | CAKI-1 renal 44.7% | A498 renal 87% | CCRF-CEM leukemia 14.5%
active: MOLT-4 leukemia 9.53%

Oc1ccccc1C=Nc1ccc(N2CCN(c3ccccc3)CC2)cc1
inactive: SK-MEL-2 melanoma 102% | EKVX NSCLC 113% | SN12C renal 102% | UO-31 renal 86.3% | TK-10 renal 93.8% | ACHN renal 72.9% | CAKI-1 renal 91.9% | A498 renal 98.6% | CCRF-CEM leukemia 62.2% | MOLT-4 leukemia 93.5%

NC(=O)c1c(NC(=O)/C=C/c2cccs2)sc2c1CCC(=O)C2
inactive: SK-MEL-2 melanoma 49.7% | EKVX NSCLC 40.4% | SN12C renal 23.1% | TK-10 renal 43.9% | CAKI-1 renal 14.2% | A498 renal 115% | CCRF-CEM leukemia 10.5% | MOLT-4 leukemia 21.8%
active: UO-31 renal 5.7% | ACHN renal 5.27%

CCCn1nc(C(=O)N2CCCCC2)c2c1CCC(N1CCC(c3ccncc3)CC1)C2 (stereo not given)
inactive: SK-MEL-2 melanoma 105% | EKVX NSCLC 100% | SN12C renal 118% | UO-31 renal 92.7% | TK-10 renal 101% | ACHN renal 105% | CAKI-1 renal 95.8% | A498 renal 109% | CCRF-CEM leukemia 101% | MOLT-4 leukemia 108%

COc1cc(CO)cc2cc3ccccc3nc12
active: A498 renal -22.1%
inactive: SK-MEL-2 melanoma 111% | EKVX NSCLC 102% | SN12C renal 101% | UO-31 renal 81.7% | TK-10 renal 118% | ACHN renal 105% | CAKI-1 renal 93.6% | CCRF-CEM leukemia 99.1% | MOLT-4 leukemia 99.4%

O=C(NCCCN1CCCCC1)c1ccc(-c2nc3ccc4[nH]ncc4c3c3c2CCCC3)cc1
inactive: SK-MEL-2 melanoma 81.4% | EKVX NSCLC 67.4% | SN12C renal 50.4% | UO-31 renal 54.4% | TK-10 renal 43.7% | ACHN renal 27.4% | CAKI-1 renal 10.9% | CCRF-CEM leukemia 21.6% | MOLT-4 leukemia 18.4%
active: A498 renal -10%

Source: PubChem BioAssay (NCI)
